{"source": "paper PMC12350791", "key": {"[1]": {"target": "ATP-dependent RNA helicase DDX24 (UniProt Q9GZR7)", "experiment": "cross-linking mass spectrometry"}, "[2]": {"target": "Spectrin alpha chain, non-erythrocytic 1 (UniProt Q13813)", "experiment": "cross-linking mass spectrometry"}, "Twinfilin-2": {"target": "T1, Twinfilin-2 (UniProt Q6IBS0)", "T1 sequence": "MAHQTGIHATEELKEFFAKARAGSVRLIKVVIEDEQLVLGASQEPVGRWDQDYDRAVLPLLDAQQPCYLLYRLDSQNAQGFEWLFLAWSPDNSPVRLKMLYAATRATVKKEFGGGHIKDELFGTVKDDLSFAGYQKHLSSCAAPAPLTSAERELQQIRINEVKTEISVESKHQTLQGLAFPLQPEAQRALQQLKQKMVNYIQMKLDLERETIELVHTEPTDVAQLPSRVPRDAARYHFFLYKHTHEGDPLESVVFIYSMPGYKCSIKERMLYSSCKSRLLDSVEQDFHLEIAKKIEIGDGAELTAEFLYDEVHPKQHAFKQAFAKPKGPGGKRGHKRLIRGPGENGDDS", "experiment": "cross-link between two proteins; cross-linking mass spectrometry"}, "[3]": {"target": "Superkiller complex protein 8 (UniProt Q9GZS3)", "experiment": "cross-link between two proteins; cross-linking mass spectrometry"}}, "data": [{"substance": "Large ribosomal subunit protein eL20, Q02543", "values": [{"measurement": "listed as a hit", "setting": "[1]", "value": "yes"}]}, {"substance": "Actin, cytoplasmic 1, P60709", "values": [{"measurement": "listed as a hit", "setting": "[2]", "value": "yes"}, {"measurement": "listed as a hit", "setting": "Twinfilin-2", "value": "yes"}]}, {"substance": "RNA polymerase-associated protein CTR9 homolog, Q6PD62", "values": [{"measurement": "listed as a hit", "setting": "[3]", "value": "yes"}]}]}
